According to PubChem BioAssay (NCATS):
Records with an inconclusive call do not appear. A call without a number means that no potency is given here. For part of these data: Measured potencies and affinities stand elsewhere. Calls of active or inactive are those of the source.

Experiments:
[1] = Ebola virus entry assay, reporter ratio channel; AC50: Channel type: primary unless noted; outcome: Channel type: primary unless noted
[2] = Ebola virus entry assay, blue channel (ratio component)
[3] = Ebola virus entry assay, blue channel fluorescence
[4] = Ebola virus entry cell assay, ratio channel
[5] = qHTS assay to identify small molecule inhibitors of chordoma cells - UCH-1 (AID 1259355; active = well fitted curve in the direction sought with a large enough effect; an effect the other way counts as inactive or inconclusive; also: nearly all actives have a fitted effect of over 55% in size)
In short: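 Cells (800/well) were seeded and left overnight at 37 C, 5% CO2, then treated with drugs at 15 concentrations plus a combination mix of auranofin, camptothecin, doxorubicin, rubitecan and topotecan. Viability after 48hr was read by CellTiter-Glo luminescence.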

[6] = qHTS assay to identify small molecule inhibitors of chordoma cells - UCH-2 (AID 1259356; active = well fitted curve in the direction sought with a large enough effect; an effect the other way counts as inactive or inconclusive; also: series mostly up to about 46 µM)
[7] = Immunotoxin (SS1P) sensitization/mitigation study. Vehicle arm (DMEM) (AID 1159513)
[8] = Ebola virus entry reporter assay, green channel fluorescence

O=C(N/N=C/c1ccccc1O)c1ccncc1
outcome [1]: inactive
outcome [2]: inactive

Cc1c(C)c2c(c(C)c1O)CCC(C)(COc1ccc(CC3SC(=O)NC3=O)cc1)O2 (stereo not drawn)
outcome [1]: inactive

Cc1onc(-c2ccccc2)c1C(=O)N[C@@H]1C(=O)N2[C@@H](C(=O)O)C(C)(C)S[C@@H]12
outcome [3]: inactive
outcome [4]: inactive

CC(=O)NC[C@H]1CN(c2ccc(N3CCOCC3)c(F)c2)C(=O)O1
outcome [3]: inactive
outcome [4]: inactive

COCCOC(=O)C1=C(C)NC(C)=C(C(=O)OC(C)C)C1c1cccc([N+](=O)[O-])c1 (stereo not drawn)
outcome [1]: inactive
outcome [2]: inactive

CCCCCCCCCCCCCCCC(=O)OCCC1CCN(CCCN2c3ccccc3Sc3ccc(S(=O)(=O)N(C)C)cc32)CC1
outcome [3]: inactive
outcome [4]: inactive

Cc1cc(CC(=O)O)c(C)n1-c1ccc(Cl)cc1
outcome [1]: inactive
outcome [2]: inactive

CN1Cc2cc(C(=O)N3CCC(C4CCNCC4)CC3)ccc2NC(CC(=O)O)C1=O (stereo not drawn)
outcome [1]: inactive
outcome [2]: inactive

CN1C(C(=O)Nc2ccccn2)=C(O)c2sccc2S1(=O)=O
outcome [1]: inactive
outcome [2]: inactive

CCCC(C)(COC(N)=O)COC(N)=O
outcome [3]: inactive
outcome [4]: inactive
outcome [5]: inactive
outcome [6]: inactive

N[C@@H](CCC(=O)N[C@@H](CS)C(=O)NCC(=O)O)C(=O)O
outcome [1]: inactive
outcome [2]: inactive

Nc1ccn([C@@H]2O[C@H](CO)[C@@H](O)C2O)c(=O)n1 (stereo partly drawn)
outcome [3]: inactive
outcome [4]: inactive

O=P(O)(O)C(Sc1ccc(Cl)cc1)P(=O)(O)O
outcome [3]: inactive
outcome [4]: inactive

C=C1C(=C/C=C2\CCC[C@]3(C)[C@@H]([C@H](C)CCCC(C)(C)O)CC[C@@H]23)C[C@@H](O)C[C@@H]1O
outcome [3]: inactive
outcome [4]: inactive

CN1C(=O)C(O)N=C(c2ccccc2)c2cc(Cl)ccc21 (stereo not drawn)
outcome [3]: inactive
outcome [4]: inactive
outcome [5]: inactive
outcome [6]: inactive

O=C(C1CCCCC1)N1CC(=O)N2CCCc3ccccc3C2C1 (stereo not drawn)
outcome [1]: inactive
outcome [2]: inactive

CC(=O)S[C@@H]1CC2=CC(=O)CC[C@]2(C)[C@H]2CC[C@@]3(C)[C@@H](CC[C@@]34CCC(=O)O4)[C@H]12
outcome [3]: inactive
outcome [4]: inactive

CCN(CC)CCOC(=O)c1ccc(N)cc1
outcome [1]: inactive
outcome [2]: inactive

NS(=O)(=O)c1cc(Cl)c(Cl)c(S(N)(=O)=O)c1
outcome [3]: inactive
outcome [4]: inactive

COc1ccnc(CS(=O)c2nc3cc(OC(F)F)ccc3[nH]2)c1OC (stereo not drawn)
outcome [3]: inactive
outcome [4]: inactive

Nc1ccn(C[C@@H](CO)OCP(=O)(O)O)c(=O)n1
outcome [3]: inactive
outcome [4]: inactive

OC[C@H]1O[C@@H](n2cnc3c2NC=NC[C@H]3O)C[C@@H]1O
outcome [3]: inactive
outcome [4]: inactive

Cc1nnc2n1-c1ccc(Cl)cc1C(c1ccccc1)=NC2
outcome [3]: inactive
outcome [4]: inactive
outcome [6]: inactive

Nc1nc(=O)n([C@@H]2CS[C@H](CO)O2)cc1F
outcome [3]: inactive
outcome [4]: inactive

COC(=O)C(c1ccccc1)C1CCCCN1 (stereo not drawn)
outcome [3]: inactive
outcome [4]: inactive
outcome [5]: inactive
outcome [6]: inactive

CC(=O)N=c1sc(S(N)(=O)=O)nn1C
outcome [3]: inactive
outcome [4]: inactive

CC(=O)O[C@]1(C(C)=O)CC[C@H]2[C@@H]3C[C@H](C)C4=CC(=O)CC[C@]4(C)[C@H]3CC[C@@]21C
outcome [1]: inactive
outcome [2]: inactive

COC(=O)N/N=C/c1c[n+]([O-])c2ccccc2[n+]1[O-]
outcome [1]: inactive
outcome [2]: inactive

CO/N=C(/C(=O)N[C@@H]1C(=O)N2C(C(=O)O)=C(COC(N)=O)CS[C@H]12)c1ccco1
outcome [3]: inactive
outcome [4]: inactive

CC=CC1=C(C(=O)O)N2C(=O)[C@H](NC(=O)[C@H](N)c3ccc(O)cc3)[C@@H]2SC1
outcome [3]: inactive
outcome [4]: inactive

Cc1nnc2n1-c1ccc(Cl)cc1C(c1ccccc1Cl)=NC2
outcome [3]: inactive
outcome [4]: inactive
outcome [5]: inactive
outcome [6]: inactive

O=C1Nc2ccc(Cl)cc2C(c2ccccc2)=NC1O (stereo not drawn)
outcome [3]: inactive
outcome [4]: inactive
outcome [5]: inactive
outcome [6]: inactive

CC(=O)OCC(=O)[C@@]1(OC(C)=O)[C@@H](C)C[C@H]2[C@@H]3C[C@H](F)C4=CC(=O)C=C[C@]4(C)[C@@]3(F)[C@@H](O)C[C@@]21C
outcome [1]: inactive
outcome [2]: inactive

N#Cc1ccc(C(c2ccc(C#N)cc2)n2cncn2)cc1
outcome [3]: inactive
outcome [4]: inactive
Potency [7]: inactive

CN=C1CN(O)C(c2ccccc2)=c2cc(Cl)ccc2=N1
outcome [8]: inactive
AC50 [4]: 12.6 µM (active)
outcome [5]: inactive
outcome [6]: inactive

COc1ccc2c(c1)C13CCCC[C@@H]1C(C2)N(C)CC3 (stereo partly drawn)
outcome [4]: inactive
outcome [5]: inactive
outcome [6]: inactive

CN1CCN(C(c2ccccc2)c2ccc(Cl)cc2)CC1 (stereo not drawn)
AC50 [4]: 10 µM (active)

CC(C)(C)NC[C@H](O)COc1ccccc1C1CCCC1
outcome [8]: inactive
AC50 [4]: 3.55 µM (active)

O=C(OC1C[C@@H]2CC3C[C@H](C1)N2CC3=O)c1c[nH]c2ccccc12 (stereo partly drawn)
outcome [8]: inactive
outcome [4]: inactive

COc1cc(NS(C)(=O)=O)ccc1Nc1c2ccccc2nc2ccccc12
outcome [8]: inactive
outcome [4]: inactive
